Residue numbers refer to the chain shown, from its start. Over roughly 24,000 sequences, “enrichment r” has its median near 0.99; the highest 2% begin near 3.7. Shown is part of a subset that was picked to be rich in the highest values.
T1: UNK ZnF1-3 (human, UniProt Q9C0B0 31-174)
T1 sequence: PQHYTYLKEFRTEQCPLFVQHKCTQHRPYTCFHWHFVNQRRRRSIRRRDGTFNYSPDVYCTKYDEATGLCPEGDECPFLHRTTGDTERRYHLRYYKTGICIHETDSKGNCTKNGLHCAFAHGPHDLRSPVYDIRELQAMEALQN

B1: chr1:241675328:241675329:-_ENSG00000091483_ENST00000366560|hu_mus|FALSE|FALSE (ssRNA)
RNA: GGGAGUUCUACAGUCCGACGAUCGCUUUUGUUAACAUGAUCAUUGGGGUGCACAGGCUUCUUGCUGCCAAGUUCACCUCCUAACAUUUCAAUUGCUCUGUUGCUAAUGACUUCAUUUACAUUCAUGUUUGUCUGGGUUCCUGACAACAGAGGAUUGAGCAUCA
B2: chr17:45747064:45747065:+_ENSG00000108424_ENST00000290158|hu_hu|hu_hu_hu_mus_True|38_108 (ssRNA)
RNA: GGGAGUUCUACAGUCCGACGAUCGCCUACAGUCCAUGCUGUUGUGUCUCGAACAACUACACUGGGGUCUUUCAUUAGUUCUAUUAGGGUGGGCAUAGCCUGUAUAACUAAUGGUUUCAGUUGAUUAGGCUCUGGUCCUUCCAACAACAGAGGAUUGAGCAUCA
B3: chr18:10010020:10010021:-_ENSMUSG00000047879_ENSMUST00000092096|mus_hu|FALSE|FALSE (ssRNA)
RNA: GGGAGUUCUACAGUCCGACGAUCCUCGGCAAACUGUGGGAAAGCCAUGUGCAAAAACUGCAGUAGAAUAAUAGGUGGAAUACUGGAAGAAGUUUUAUCCAUGGAAUCAAACAAAUCUCUAAGGGCUGCAGUAAUAUACUGCGCCAACAGAGGAUUGAGCAUCA
B4: chr7:149068622:149068623:-_ENSMUSG00000025139_ENSMUST00000001950|mus_hu|mus_mus_mus_hu_False|68_98 (ssRNA)
RNA: GGGAGUUCUACAGUCCGACGAUCGUGAGGCCUCUGAGUGAGGUUCCUGGUCUGUCCUGGGUUAGAGCUGCUGGUAACACGGAACAUACCAUCUAGAACGUUCCAGUCCCGCCUGACACCUUCAUUCCCAAUGGAGAAGAAAUCCAACAGAGGAUUGAGCAUCA
B5: chr7:141445308:141445309:+_ENSG00000106028_ENST00000265304|hu_hu|hu_hu_hu_mus_False|48_68 (ssRNA)
RNA: GGGAGUUCUACAGUCCGACGAUCUAUGAUUGUUGUUGCUUGCCGCCUCACAUUGUUUUUAUCCAUGUAUUCACCAUAGUCCACUUUCCCUUCCAAAAAUAUACGAGCCCCCUUUUUCACAUACUGAUAUGCCACAUCUCUGAGCAACAGAGGAUUGAGCAUCA
B6: 120768192_120770490_416_CDS_ENSMUSG00000043207_ENSMUST00000058754|mouse|control|control (ssRNA)
RNA: GGGAGUUCUACAGUCCGACGAUCGCUGAAGGUACUUUUAUCCAGUUGAUACAAUCGAGAUUUCUCAAACGUGUCCGAAUCCAUGAUCUGUUCUAACUCUGCUGGUACGCGAGUCGUCGUUUUGUAUAUCCUUCUCUGCCGCUGCAACAGAGGAUUGAGCAUCA
B7: chr1:163117127:163117128:-_ENSG00000143248_ENST00000313961|hu_mus|hu_hu_hu_mus_False|18_78 (ssRNA)
RNA: GGGAGUUCUACAGUCCGACGAUCUGCUACAAAGGAUGUAACUCAACUCACAGGGCAUGAUUUCAUAGCCUGACCAGAUGACUACUUGAUUAGCUCCUUAUAAAAUUCAGAGCGCACAAAGCGAGGCAGAGAAUCCUUCUCCAUCAACAGAGGAUUGAGCAUCA
B8: chr1:60041781:60041782:+_ENSMUSG00000041040_ENSMUST00000036540|mus_hu|mus_mus_mus_hu_False|18_88 (ssRNA)
RNA: GGGAGUUCUACAGUCCGACGAUCAAGUUUACAAUAGUAAAGUAAAUCAAAUUUAGUCAAAUUUUCUUUUAUUUUCCUUCACAAAAGAAAAUCUUUAUAACCCAGUCCUAGUCUUGGCAGAGAAAGCAGCUAUAAAUUCUGACUCAACAGAGGAUUGAGCAUCA
B9: chr1:163117127:163117128:-_ENSG00000143248_ENST00000313961|hu_mus|hu_hu_hu_mus_False|48_78 (ssRNA)
RNA: B7 RNA with G92A, A123G
B10: chr15:76909541:76909542:-_ENSMUSG00000033565_ENSMUST00000166610|perfect_dup|FALSE|FALSE (ssRNA)
RNA: GGGAGUUCUACAGUCCGACGAUCAACAUGAUCAAUAAUUUAUACACAUGGAGAGUAAUACAAAAAAAUAAGGAAUAAAAGCUAAAGAUCUAACUACUCCGACCUUCACAAUUCCAGCUACUUGAUAAUAAUAGGAGUAACCCACAACAGAGGAUUGAGCAUCA
B11: chr20:57570089:57570090:+_ENSG00000101158_ENST00000344018|hu_mus|FALSE|FALSE (ssRNA)
RNA: GGGAGUUCUACAGUCCGACGAUCACUCCCACACACACACAUACAACUCAACAUUACUCUUGGAAACUUAAAGUAACUGACCAUCUGGGUCAUAGGAAGGAAACUUACAUAAACCCUUCAUGAAGUGUCCCAGCUGCUAGAUUCCAACAGAGGAUUGAGCAUCA
B12: chr15:76909541:76909542:-_ENSMUSG00000033565_ENSMUST00000166610|perfect_dup|motif|central (ssRNA)
RNA: B10 RNA with U82G, A83G
B13: 168352429_168352549_4431_CDS_ENSG00000130396_ENST00000400822|human|control|control (ssRNA)
RNA: GGGAGUUCUACAGUCCGACGAUCAAUGUACUGCAAGUCUCUGCGCUCGAUCGUGCGGGGCUGCUGCUGAGGCUGCAGCUCCCGAAUGACUGUUUCCUGUGGCCGCUGGAGUGUGGAAGGCUUUUCGGGCUUCAUCUGCUGUGCCAACAGAGGAUUGAGCAUCA
B14: chr2:201681052:201681053:+_ENSG00000082153_ENST00000409600|hu_hu|FALSE|FALSE (ssRNA)
RNA: GGGAGUUCUACAGUCCGACGAUCUUUUACUUCAUCUUCAAAACCUUUCUCCAGGUAUUUGUAGCGCCUGAUUAACUUGUUAAAAACCUGAGCAAAUGCUUGCAUGGUCUCUAGAUCUUCUUGGGCUGCAAACACGCAGACAUCCAACAGAGGAUUGAGCAUCA
B15: 5253780_5253900_1103_CDS_ENSG00000029725_ENST00000262477|human|control|control (ssRNA)
RNA: GGGAGUUCUACAGUCCGACGAUCAACUUGUCGGAGCUGUUCUGAAGUUAGCACAAUCUCCAUUCGCUGCAUGUCUCUCAUCAGUAAACGCUGAGAUUCCAGAAACUGGUCAUUGGCCUUCUGCCACGUAUGUUUUAACUGGUUCAACAGAGGAUUGAGCAUCA
B16: chr22:32879901:32879902:+_ENSG00000100225_ENST00000397426|hu_mus|hu_hu_hu_mus_False|48_98 (ssRNA)
RNA: GGGAGUUCUACAGUCCGACGAUCCUCUUCCAUACUCGCAUUAUCUUGAAUUGACUCAGCUUCAACAUUUUGACUAGGCCCUUCCAUACUGUCGUCAGUCCAGGCAUCAAAUGGGGUGGCCUGUCCUUGGGAUGAAUCAGUCCCCAACAGAGGAUUGAGCAUCA
B17: chr17:56552419:56552420:-_ENSMUSG00000013236_ENSMUST00000086828|mus_mus|mus_mus_mus_hu_False|1_78 (ssRNA)
RNA: GGGAGUUCUACAGUCCGACGAUCAAAAAAUACACUAUUUAAAAAAAAUGAAAUGUCAGAAAAAGAAGUUACACUGAGAGUUUUAAAAGAAAGCUGGAUUCUGGUCCCAGCCCAGUGUCCCCAGGCUGCAGAGCGGGGCAGAGGCAACAGAGGAUUGAGCAUCA
B18: chr17:56552419:56552420:-_ENSMUSG00000013236_ENSMUST00000086828|mus_mus|mus_mus_mus_hu_False|78_98 (ssRNA)
RNA: B17 RNA with U38A, U39A, C138A, A139G, G143C
B19: chr17:56552419:56552420:-_ENSMUSG00000013236_ENSMUST00000086828|mus_mus|mus_mus_mus_hu_False|58_78 (ssRNA)
RNA: B17 RNA with G77C, G79C, U81A, C138A, A139G, G143C
B20: chr17:56552419:56552420:-_ENSMUSG00000013236_ENSMUST00000086828|mus_mus|mus_mus_mus_hu_False|78_88 (ssRNA)
RNA: B17 RNA with U48A, G49A, A50G, U53A, G54A, U55A, C56A, C138A, A139G, G143C
B21: 86747786_86748123_1683_CDS_ENSMUSG00000035671_ENSMUST00000039480|mouse|control|control (ssRNA)
RNA: GGGAGUUCUACAGUCCGACGAUCGUGCUGGUAGGCCAGCUUUCGCUUCUCUGGGGCUGAGUCUGGGAAAAGAGAGUGAGGCUCCUCCUCCAGGCGACAGGCCUCCAGCAGUGCCCUGCAGAGGCAGCCAAUGGGAUCCAGGGGCAACAGAGGAUUGAGCAUCA
B22: chr11:77336104:77336105:-_ENSG00000074201_ENST00000525064|hu_mus|hu_hu_hu_mus_False|68_98 (ssRNA)
RNA: GGGAGUUCUACAGUCCGACGAUCCUCACACAUUGCUGUGAACAUUGCCUCCAAUGCUGACUUAUCACUAGGCACAAAUCGAAAUUCAGAAAUGGGUUCAACAUCAUCAUUGUCUUCCUCAUCUUCAUCAGAGAGAGGUUCUUUCAACAGAGGAUUGAGCAUCA

molecular target: T1, UNK ZnF1-3; experiment: nsRBNS (natural sequence RNA bind-n-seq); RBNS binding buffer (assumed for nsRBNS): 25 mM Tris pH 7.5, 150 mM KCl, 3 mM MgCl2, 0.01% Triton X-100, 500 ug/ml BSA, 20 U/ml SUPERase-In, 4 C; UNK is unkempt and MSI1 is Musashi-1; names of the RNAs are library labels; protein concentration not given here; high values mean tight binding

Binder	binding signal
B1	0.274 enrichment R
B2	0.577 enrichment R
B3	1.59 enrichment R
B4	0.742 enrichment R
B5	0.799 enrichment R
B6	0.656 enrichment R
B7	0.919 enrichment R
B8	0.9 enrichment R
B9	1.08 enrichment R
B10	6.42 enrichment R
B11	1.41 enrichment R
B12	8.91 enrichment R
B13	0.667 enrichment R
B14	0.452 enrichment R
B15	0.594 enrichment R
B16	0.919 enrichment R
B17	3.68 enrichment R
B18	8.48 enrichment R
B19	8.52 enrichment R
B20	12.6 enrichment R
B21	0.778 enrichment R
B22	0.885 enrichment R
